Assay results taken from PubChem BioAssay (Tox21).
Results filed as inconclusive are left out. The source made the active and inactive calls. Unless noted, calls come from the whole dose curve; as a rule, active = well fitted curve in the direction sought with a large enough effect in the repeat runs; inconclusive = weak or mixed curves; inactive = no such curve, though single readings can be large; an effect the other way counts as inactive or inconclusive.

Tests used:
[1] = qHTS assay to identify small molecule antagonists of the retinoid-related orphan receptor gamma (ROR-gamma) signaling pathway - cell viability counter screen (AID 1159520); details: Tet-on RORgamma CHO cells viability, ATP luminescence, 16 h; series mostly up to 92.4 µM; note: % is set by controls: 0 for no effect and ±100 for the full control effect; nearly all actives have a fitted effect of over 50% in size
In short: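 Tet-on ROR gamma CHO cells were given compounds for 2 hr, then doxycycline hyclate at 1 uM final, and incubated 16 hr at 37 C. Viability was measured as ATP content by CellTiter-Glo luminescence.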

[2] = target: Nuclear receptor ROR-gamma (Homo sapiens) (UniProt P51449); assay: qHTS assay to identify small molecule antagonists of the retinoid-related orphan receptor gamma (ROR-gamma) signaling pathway (AID 1159521;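 note: CHO cells with doxycycline inducible ROR-gamma driving an RORE luciferase reporter; top concentration of the series differs between compounds; % is set by controls: 0 for no effect and ±100 for the full control effect; nearly all actives have a fitted effect of over 50% in size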); details: Tet-on RORgamma CHO cells, RORE-luciferase, 16 h; series mostly up to 92.4 µM
In short: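 Decreased RORE-driven luciferase luminescence indicates antagonism. Tet-on RORγ CHO cells received compound, then 1 uM final doxycycline 2 h later; signal read after 16 h incubation.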

[3] = qHTS assay to identify small molecule agonists of the AP-1 signaling pathway - cell viability counter screen (AID 1159525; calls by dose curve; note: nearly all actives have a fitted effect of over 55% in size); details: ME-180 AP-1-bla cells viability, ATP luminescence, 5 h; series mostly up to 76.8 µM
In short: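 Same-well cytotoxicity counter screen of the Tox21 10K library in ME-180 cells. The readout is ATP-dependent luminescence after 5 h compound treatment. Data are normalised to DMSO and tetra n-octyl ammonium bromide controls.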

[4] = qHTS assay to identify small molecule agonists of the AP-1 signaling pathway (AID 1159526; calls by dose curve; note: % is set by controls: 0 for no effect and ±100 for the full control effect); details: ME-180 (cervical carcinoma) AP-1-bla reporter, beta-lactamase FRET ratio, 5 h; series mostly up to 76.8 µM
[5] = qHTS assay to identify small molecule agonists of the RXR signaling pathway - cell viability counter screen (AID 1159529); details: RXR-alpha-bla HEK293T viability, CellTiter-Glo, 16 h; series mostly up to 76.8 µM;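 note: HEK 293T cells carrying an RXR-alpha UAS beta-lactamase reporter; % is set by controls: 0 for no effect and ±100 for the full control effect; nearly all actives have a fitted effect of over 50% in size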
In short: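 In this parallel viability measure, GeneBLAzer RXR-alpha HEK 293T cells (2% charcoal-stripped FBS) were given a 5 hr preincubation, treated with compounds 16 hr at 37 C, and read by CellTiter-Glo luminescence.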

[6] = qHTS assay to identify small molecule antagonists of the retinoid acid receptor (RAR) signaling pathway - cell viability counter screen (AID 1159551); details: C3RL4 cells viability, ATP luminescence (CellTiter-Glo), 6 h; series mostly up to 92.4 µM; note: % is set by controls: 0 for no effect and ±100 for the full control effect; nearly all actives have a fitted effect of over 35% in size
In short: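 In this counter screen, the RARE-luciferase line C3RL4 was exposed for 6 h at 37 C and 5% CO2 to compounds with retinol at 1 uM final. Cellular ATP, read by luminescence, served as the viability measure.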

[7] = qHTS assay to identify small molecule antagonists of the retinoic acid receptor (RAR) signaling pathway (AID 1159552; note: % is set by controls: 0 for no effect and ±100 for the full control effect; nearly all actives have a fitted effect of over 50% in size); details: C3RL4 RARE luciferase reporter, retinol-stimulated, 6 h; series mostly up to 92.4 µM
In short: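 C3RL4 RARE-luc cells, overnight plating; retinol 1 uM final added right after compound; 6 hr 37 C; luciferase read at 30 min RT.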

[8] = target: Retinoic acid receptor RXR-alpha (Homo sapiens) (UniProt P19793); assay: qHTS assay to identify small molecule agonists of the RXR signaling pathway (AID 1159527; calls by dose curve; note: % is set by controls: 0 for no effect and ±100 for the full control effect; nearly all actives have a fitted effect of over 35% in size); details: HEK293T RXRa-UAS-bla, beta-lactamase ratio, 16 h; series mostly up to 76.8 µM
In short: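 16 hr incubation of compound-treated RXR-alpha-UAS-bla HEK 293T cells (2% charcoal-stripped FBS, 37 C) preceded a 2 hr room-temperature LiveBLAzer FRET substrate step and blue/green fluorescence measurement.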

[9] = qHTS assay to identify small molecule antagonists of the vitamin D receptor (VDR) signaling pathway - cell viability counter screen (AID 743225); details: VDR-bla HEK293T viability, CellTiter-Glo luminescence, 16 h; series mostly up to 61 µM
In short: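 Parallel cytotoxicity test: VDR-UAS-bla HEK 293T, 3 nM (final) 1-alpha,25-dihydroxyvitamin D3 with test compound, 16 h, 37C. Endpoint is CellTiter-Glo luminescence in the same wells.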

[10] = qHTS assay to identify small molecule antagonists of the estrogen related receptor (ERR) signaling pathway from Tox21 library - cell viability counter screen (AID 1224834); details: ERR reporter cells viability, CellTiter-Fluor, 17.5 h; series mostly up to 92.4 µM; note: % is set by controls: 0 for no effect and ±100 for the full control effect; nearly all actives have a fitted effect of over 30% in size
In short: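 Counter screen run in ERR cells (2,000 cells/well): cells pre-incubated 6 h, then treated with compounds for 17.5 h at 37 C. Fluorescence was read 30 min after CellTiter-Fluor addition.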

Sequence of Retinoic acid receptor RXR-alpha (Homo sapiens) (P19793 whole entry, looked up): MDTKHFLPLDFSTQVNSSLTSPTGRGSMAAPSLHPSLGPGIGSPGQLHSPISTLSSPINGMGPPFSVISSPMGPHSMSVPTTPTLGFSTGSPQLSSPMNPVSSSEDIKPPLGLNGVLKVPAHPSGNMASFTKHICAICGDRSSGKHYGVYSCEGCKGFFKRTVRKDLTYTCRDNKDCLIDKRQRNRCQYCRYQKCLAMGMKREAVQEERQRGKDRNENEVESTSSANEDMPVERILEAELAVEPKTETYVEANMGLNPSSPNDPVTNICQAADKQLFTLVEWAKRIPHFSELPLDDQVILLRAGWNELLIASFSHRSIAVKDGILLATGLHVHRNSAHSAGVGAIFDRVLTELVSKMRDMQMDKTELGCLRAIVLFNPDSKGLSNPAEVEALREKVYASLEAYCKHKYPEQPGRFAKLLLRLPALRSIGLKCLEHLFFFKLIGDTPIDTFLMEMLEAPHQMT

CC(C)=CCCC(C)CCOC(=O)C(C)C (stereo not drawn)
inactive: Potency [1] | Potency [2] | Potency [3] | Potency [4] | Potency [5] | Potency [6] | Potency [7]

CCO[Si](C)(C)OCC
inactive: Potency [1] | Potency [2] | Potency [3] | Potency [4] | Potency [8] | Potency [5] | Potency [7]

CCCCOC(=O)C(C)CC (stereo not drawn)
inactive: Potency [9] | Potency [1] | Potency [2] | Potency [3] | Potency [4] | Potency [8] | Potency [5] | Potency [6] | Potency [7] | Potency [10]

C=C(C)CCCC
inactive: Potency [1] | Potency [2] | Potency [3] | Potency [4] | Potency [5] | Potency [6] | Potency [7] | Potency [10]

CCCC(=O)OCC(COC(=O)CCC)OC(=O)CCC
inactive: Potency [1] | Potency [2] | Potency [3] | Potency [4] | Potency [8] | Potency [5] | Potency [7] | Potency [10]

Cc1cc(=O)[nH]c(=O)[nH]1
inactive: Potency [1] | Potency [2] | Potency [3] | Potency [4] | Potency [8] | Potency [5] | Potency [6] | Potency [7] | Potency [10]

C/C=C/C(=O)C1=C(C)CCCC1(C)C
inactive: Potency [1] | Potency [2] | Potency [3] | Potency [4] | Potency [5] | Potency [6] | Potency [7]

CO[Si](CCCNCCNCCN)(OC)OC
inactive: Potency [1] | Potency [2] | Potency [3] | Potency [4] | Potency [5] | Potency [6] | Potency [7] | Potency [10]

CC(C)C(=O)OCc1ccccc1
inactive: Potency [1] | Potency [2] | Potency [3] | Potency [4] | Potency [5] | Potency [6] | Potency [7] | Potency [10]

CC(C)(C)c1n[nH]c(=O)n(N)c1=O
inactive: Potency [1] | Potency [2] | Potency [3] | Potency [4] | Potency [8] | Potency [5] | Potency [7] | Potency [10]

O=S(=O)(O)c1cc(S(=O)(=O)O)c2ccc3c(S(=O)(=O)O)cc(S(=O)(=O)O)c4ccc1c2c43
inactive: activity, negative = cytotoxicity [1] 3.7% [at 19 µM] | activity change, negative = inhibition [2] 12.6% [at 19 µM] | viability change, negative = cytotoxic [3] -1.68% [at 15.8 µM] | activation [4] -3.16% [at 15.8 µM] | activity change, negative = cytotoxicity [5] -4.37% [at 15.8 µM] | activity change, negative = cytotoxicity [6] 4.17% [at 19 µM] | activity, negative = inhibition [7] 14.4% [at 19 µM] | viability change, negative = cytotoxic [10] 4.03% [at 19 µM]

CC1=CP(=O)(c2ccccc2)CC1 (stereo not drawn)
inactive: Potency [1] | Potency [2] | Potency [3] | Potency [4] | Potency [8] | Potency [5] | Potency [7]

CCOC(OCC)C(=O)c1ccccc1
inactive: Potency [1] | Potency [2] | Potency [3] | Potency [4] | Potency [8] | Potency [5] | Potency [7] | Potency [10]

CCCC(C)CCC(C)=O (stereo not drawn)
inactive: Potency [1] | Potency [2] | Potency [3] | Potency [4] | Potency [8] | Potency [5] | Potency [7]

CO[Si](CCC1CCC2OC2C1)(OC)OC (stereo not drawn)
inactive: Potency [1] | Potency [2] | Potency [3] | Potency [4] | Potency [5] | Potency [6] | Potency [7] | Potency [10]
